Reference: PubChem BioAssay (NCI)
Compounds without any hit were thinned out: in the full panel of roughly 83,000, 20% have a hit.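 Each cell line was grown in a 96-well plate and treated with one concentration of compound for 48 hours. Values below 10 were considered active.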 Values without a mark were called inactive. The source made the active and inactive calls.

Assays:
Assay in all cases: NCI-60 one-dose screen, 48 h (100 = growth as untreated, 0 = no growth, -100 = all killed)
Conditions in all cases: 10 µM unless noted
SK-MEL-2 melanoma = tested on: SK-MEL-2 melanoma
EKVX NSCLC = tested on: EKVX NSCLC
SN12C renal = tested on: SN12C renal
UO-31 renal = tested on: UO-31 renal
TK-10 renal = tested on: TK-10 renal
ACHN renal = tested on: ACHN renal
CAKI-1 renal = tested on: CAKI-1 renal
A498 renal = tested on: A498 renal
CCRF-CEM leukemia = tested on: CCRF-CEM leukemia
MOLT-4 leukemia = tested on: MOLT-4 leukemia

| SMILES | growth (SK-MEL-2 melanoma) | growth (EKVX NSCLC) | growth (SN12C renal) | growth (UO-31 renal) | growth (TK-10 renal) | growth (ACHN renal) | growth (CAKI-1 renal) | growth (A498 renal) | growth (CCRF-CEM leukemia) | growth (MOLT-4 leukemia) |
| --- | --- | --- | --- | --- | --- | --- | --- | --- | --- | --- |
| Cn1cc(-c2cc3nc(-c4c[nH]c5ccccc45)cc(N)n3n2)c2ccccc21 | -65.5% (active) | 55.1% | -78.5% (active) | -61.2% (active) | 8.91% (active) | -73.9% (active) | 29.7% | 130% | -38.1% (active) | -19.4% (active) |
| CCC(=O)c1c2c(c3ccc4c5ccccc5ccc4n13)C(=O)c1ccccc1C2=O | 89.2% | 71.2% | 85.6% | 59.8% | 122% | 83.3% | 84% | 215% | 100% | 89.6% |
| Cc1ccc(Nc2nnc(-c3c[nH]c4ccccc34)o2)c(C)c1 | 31.4% | 21.9% | 18% | 26.4% | 45.8% | 34.3% | 33.5% | 112% | -0.0547% (active) | 0.191% (active) |
| Cc1cc(Cl)ccc1NC(=O)Nc1ccc(-c2ccc3c(c2)NC(=O)/C3=C\c2ccc[nH]2)cc1 | 121% | 67.5% | 97.6% | 78.3% | 115% | 98.8% | 99% | 119% | 97.8% | 86.2% |
| COc1cc(/C=C/C(=O)c2cnn(-c3cc(=O)[nH]c4ccc(C)cc34)c2C)cc(OC)c1OC | -73.1% (active) | -9.39% (active) | 10.4% | -45.8% (active) | 37.8% | -8.39% (active) | 16.4% | 8.36% (active) | -22.2% (active) | -8.06% (active) |
| O=C(c1ccc(Cl)cc1)C1[C@H](c2ccccc2Cl)[C@@H](c2ccccc2)NC12C(=O)Nc1ccc(Cl)cc12 (stereo not given in full) | -87.1% (active) | -23.5% (active) | -90.4% (active) | -51.2% (active) | -0.422% (active) | -26.1% (active) | -20.2% (active) | -40.7% (active) | -6.99% (active) | -29.4% (active) |
| CN1CCN(c2ccc3c4c(cccc24)C(=O)N(c2cccc(-c4nn(-c5ccccc5)cc4-c4nc5ccccc5s4)c2)C3=O)CC1 | 120% | 107% | 94.8% | 68.5% | 119% | 101% | 97% | 128% | 60.3% | 47.5% |
| O=C(NNC(=S)NC(=O)c1ccccc1)c1ccc(OCc2nc3ccc(Cl)cc3[nH]2)cc1 | -47.3% (active) | -53% (active) | -80.2% (active) | -76.1% (active) | 11.2% | -43% (active) | -1.67% (active) | -55% (active) | 2.87% (active) | 2.46% (active) |
| CCOc1ccc(-c2cc(-c3cc(C(C)C)c(O)cc3C)nn2-c2ccc(S(N)(=O)=O)cc2)cc1 | 54.5% | 30.9% | 30.6% | 48.6% | 84.2% | 54.1% | 58.7% | 98.3% | 11.3% | 11.6% |
| N#Cc1ccc(C(=O)CSc2nc3c(c(Nc4ccc(S(N)(=O)=O)cc4)n2)CCC3)cc1 | 87.4% | 49.8% | 35.3% | 66.8% | 55.2% | 10.9% | 39.1% | 137% | 81.1% | 73.3% |
| COc1c(B(O)O)cc(F)cc1-c1nc2c(F)cc3[nH]ncc3c2c2c1CCCC2 | 46.8% | 13.5% | 17.2% | 3.57% (active) | 21.3% | 4.28% (active) | 0.122% (active) | -30.7% (active) | -3.23% (active) | 17% |
| CC1=C(C(=O)OCc2ccccc2)C(c2ccc(N(C)C)cc2)n2c(nc3ccccc32)N1 (stereo not given) | 96.5% | 46% | 98.2% | 61.1% | 99.4% | 88.5% | 55.6% | 74.5% | 105% | 100% |
| Cc1ccc(C(C(=O)NC2CCCCC2)N(Cc2ccccc2Cl)C(=O)c2ccc(CN3CCOCC3)o2)o1 (stereo not given) | 92.8% | 89% | 95% | 71.1% | 101% | 104% | 72.4% | 119% | 86.8% | 70.3% |
| Cc1oc(-c2ccccc2)nc1CN[C@@H]1C[C@@H]2C[C@H]([C@H]1C)C2(C)C | 85.7% | 42.4% | 10.1% | 23.9% | 80.8% | 25.8% | 44.5% | 31.6% | 23.7% | 0.127% (active) |
| N#C/C(=C/c1ccc(Cl)cc1)c1nnc(NC(=O)c2ccc(-n3c(=O)[nH]c4ccccc4c3=O)cc2)s1 | 91.6% | 86% | 61.1% | 77.8% | 114% | 84.3% | 95.5% | 116% | 97.9% | 94.9% |
| Cc1ccc2nc(COc3ccc(C(=O)NNC(=O)Nc4ccc(Cl)c(C(F)(F)F)c4)cc3)[nH]c2c1 | 98.4% | 77.3% | 38.7% | 110% | 110% | 89.7% | 73.2% | 116% | 41.6% | 75.5% |
| COc1ccc(C(=O)C[n+]2cccc3c4ccccc4ccc32)cc1 | 56.3% | 43.2% | 17.4% | 56.5% | 73.6% | 79% | 79% | 102% | 52.5% | 32% |
| CCCCCCCCc1ccc(C(=O)Nc2ccc(C)cc2C(=O)O)cc1 | 94.8% | 77.5% | 89.5% | 76.3% | 103% | 69.4% | 85.4% | 109% | 53.9% | 75.3% |
| COc1ccccc1NC(=O)N/N=C/c1c[nH]c2ccccc12 | -24.9% (active) | 12.3% | 23.2% | 39.1% | 33.2% | 25.8% | 42% | 60.6% | 17.4% | 7.13% (active) |
| Cn1cc(-c2cc(N)n3nc(-c4c[nH]c5ccc(F)cc45)cc3n2)c2cc(Br)cnc21 | 87.3% | 65.5% | 69.3% | 47.3% | 90.9% | 39.5% | 46% | 109% | -42.9% (active) | -10.4% (active) |
| COc1ccc(NC(=O)Cn2c(/C=C/c3cccc(OC)c3)nc3ccccc3c2=O)cc1 | 87.9% | 79.6% | -24% (active) | -74.3% (active) | -42.9% (active) | -61.4% (active) | 50.9% | -42.8% (active) | 89.4% | 97.4% |
| O=C1Nc2ccccc2/C1=C\c1ccc(OCC(=O)c2ccc(Br)cc2)cc1 | 72.4% | 65.6% | 62.7% | 48.5% | 94.9% | 70% | 67.8% | 100% | 58.2% | 8.54% (active) |
| O=C(Nc1ccc(F)cc1)Nc1nc2ccc([N+](=O)[O-])cc2s1 | -44.6% (active) | 1.79% (active) | -0.399% (active) | 4.33% (active) | 6.73% (active) | 2.52% (active) | -12.5% (active) | -15% (active) | 11.5% | 14.6% |
| O=C1Nc2cc(-c3ccc(NS(=O)(=O)c4ccc(-c5ccccc5)cc4)cc3)ccc2/C1=C/c1ccc[nH]1 | 83.1% | 10.9% | 16.3% | 68.5% | 49% | 47.4% | 40.7% | 75.6% | 32.2% | 27.6% |
| COc1cc(/C=C/C(=O)c2ccc(S(=O)(=O)NCCNc3nc(N(C)C)nc(N4CCOCC4)n3)cc2)cc(OC)c1OC | 81.4% | 36.3% | -22% (active) | 12.8% | 13.5% | -100% (active) | 39.4% | 51.9% | -27.9% (active) | -40.2% (active) |
